In PubChem BioAssay AID1159580 (chemical genetic matrix, 2015):
The whole screen tested about 5,500 compounds, of which about 2,000 (36%) were called active. Inconclusive results (about 18%) are left out. This is one part of the list. Values without a mark were called inactive. Cut-off read from the data, not from the text of the source: active = normalized growth mostly below about 0.91 (no sharp cut-off); inconclusive = no clear call, values can overlap the other calls; inactive = mostly above about 0.92.

Assay: chemical genetic growth profiling, strain panel (AID 1159580);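 note: tested at 20 µM; growth read once vehicle control cultures reached saturation at 30 °C; 1 = growth at the plate median or of vehicle wells; lower values mean less growth of the strain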
Details: S. cerevisiae deletion strains, growth OD

## Nc1ncnc2c1nc(Sc1ccc(Cl)cc1)n2C1OC2COP(=O)(O)O[C@@H]2[C@@H]1O (stereo partly specified)
Locus YAL040C, strain CLN3, hits give low values
  normalized growth: 0.98
Locus YDR150W, strain NUM1, hits give low values
  normalized growth: 0.999
Locus YDR363W, strain ESC2, hits give low values
  normalized growth: 1.01
Locus YER002W, strain NOP16, hits give low values
  normalized growth: 0.984
Locus YNL175C, strain NOP13, hits give low values
  normalized growth: 1.01
Locus YNL197C, strain WHI3, hits give low values
  normalized growth: 1.02
Locus YNL224C, strain SQS1, hits give low values
  normalized growth: 0.995
Locus YNL322C, strain KRE1, hits give low values
  normalized growth: 0.996
Locus YOR083W, strain WHI5 (second series), hits give low values
  normalized growth: 1.02
Locus YPL241C, strain CIN2, hits give low values
  normalized growth: 1

## O=C(NCCc1ccncc1)c1ccc(Cl)c(Cl)c1
Locus YAR019C, strain CDC15, hits give low values
  normalized growth: 0.985
Locus YBL105C, strain PKC1, hits give low values
  normalized growth: 0.987
Locus YBR135W, strain CKS1, hits give low values
  normalized growth: 0.988
Locus YBR136W, strain MEC1, hits give low values
  normalized growth: 0.987
Locus YBR160W, strain CDC28, hits give low values
  normalized growth: 0.991
Locus YDL017W, strain CDC7, hits give low values
  normalized growth: 0.991
Locus YDL028C, strain MPS1, hits give low values
  normalized growth: 0.985
Locus YDL101C, strain DUN1, hits give low values
  normalized growth: 0.98
Locus YDL108W, strain KIN28, hits give low values
  normalized growth: 0.981
Locus YDL132W, strain cdc53, hits give low values
  normalized growth: 0.998
Locus YDL214C, strain PRR2, hits give low values
  normalized growth: 0.945
Locus YDR052C, strain DBF4, hits give low values
  normalized growth: 0.988
Locus YDR054C, strain cdc34, hits give low values
  normalized growth: 0.984
Locus YDR226W, strain ADK1, hits give low values
  normalized growth: 0.985
Locus YDR477W, strain SNF1, hits give low values
  normalized growth: 1.01
Locus YER123W, strain YCK3, hits give low values
  normalized growth: 0.877
Locus YER133W, strain GLC7, hits give low values
  normalized growth: 0.969
Locus YFL009W, strain cdc4, hits give low values
  normalized growth: 0.982
Locus YFL029C, strain CAK1, hits give low values
  normalized growth: 0.98
Locus YFR003C, strain YPI1, hits give low values
  normalized growth: 0.984
Locus YFR019W, strain FAB1, hits give low values
  normalized growth: 0.927
Locus YFR028C, strain CDC14, hits give low values
  normalized growth: 0.994
Locus YGR040W, strain KSS1, hits give low values
  normalized growth: 0.992
Locus YGR052W, strain FMP48, hits give low values
  normalized growth: 0.985
Locus YGR092W, strain DBF2, hits give low values
  normalized growth: 1
Locus YHR030C, strain SLT2, hits give low values
  normalized growth: 0.911
Locus YHR079C, strain IRE1, hits give low values
  normalized growth: 0.938
Locus YHR082C, strain KSP1, hits give low values
  normalized growth: 1.1
Locus YHR205W, strain SCH9, hits give low values
  normalized growth: 0.99
Locus YIL147C, strain SLN1, hits give low values
  normalized growth: 0.986
Locus YJL095W, strain BCK1, hits give low values
  normalized growth: 0.925
Locus YJL128C, strain PBS2, hits give low values
  normalized growth: 0.94
Locus YJL157C, strain FAR1, hits give low values
  normalized growth: 0.96
Locus YJR016C, strain ILV3, hits give low values
  normalized growth: 0.995
Locus YJR066W, strain TOR1 (second series), hits give low values
  normalized growth: 1.03
Locus YJR066W, strain TOR1, hits give low values
  normalized growth: 1.04
Locus YKL048C, strain ELM1, hits give low values
  normalized growth: 0.992
Locus YKL067W, strain YNK1, hits give low values
  normalized growth: 0.947
Locus YKL101W, strain HSL1, hits give low values
  normalized growth: 0.941
Locus YKL193C, strain SDS22, hits give low values
  normalized growth: 0.992
Locus YKL203C, strain TOR2, hits give low values
  normalized growth: 1.01
Locus YLR113W, strain HOG1, hits give low values
  normalized growth: 0.756 (active)
Locus YLR133W, strain CKI1, hits give low values
  normalized growth: 0.977
Locus YLR403W, strain SFP1, hits give low values
  normalized growth: 0.972
Locus YML070W, strain DAK1, hits give low values
  normalized growth: 0.941
Locus YMR001C, strain CDC5, hits give low values
  normalized growth: 0.989
Locus YMR205C, strain PFK2 (second series), hits give low values
  normalized growth: 0.978
Locus YMR277W, strain FCP1, hits give low values
  normalized growth: 0.989
Locus YNL006W, strain LST8, hits give low values
  normalized growth: 0.976
Locus YNL020C, strain ARK1, hits give low values
  normalized growth: 0.964
Locus YNL161W, strain CBK1, hits give low values
  normalized growth: 0.991
Locus YNL183C, strain NPR1, hits give low values
  normalized growth: 1.01
Locus YNL207W, strain RIO2, hits give low values
  normalized growth: 0.991
Locus YNL222W, strain SSU72, hits give low values
  normalized growth: 0.992
Locus YNL307C, strain MCK1 (second series), hits give low values
  normalized growth: 0.961
Locus YOL078W, strain AVO1, hits give low values
  normalized growth: 0.997
Locus YOL136C, strain PFK27, hits give low values
  normalized growth: 0.945
Locus YOR061W, strain CKA2, hits give low values
  normalized growth: 0.924
Locus YOR119C, strain RIO1, hits give low values
  normalized growth: 1.03
Locus YOR231W, strain MKK1, hits give low values
  normalized growth: 0.916
Locus YOR329C, strain SCD5, hits give low values
  normalized growth: 0.991
Locus YPL031C, strain PHO85, hits give low values
  normalized growth: 0.976
Locus YPL153C, strain RAD53, hits give low values
  normalized growth: 0.993
Locus YPL204W, strain HRR25, hits give low values
  normalized growth: 0.972
Locus YPL209C, strain IPL1, hits give low values
  normalized growth: 0.987
Locus YPL256C, strain CLN2, hits give low values
  normalized growth: 0.868
Locus YPR025C, strain CCL1, hits give low values
  normalized growth: 0.992
Locus YPR106W, strain ISR1, hits give low values
  normalized growth: 0.983
Locus YPR111W, strain DBF20, hits give low values
  normalized growth: 0.961
Strain NNK1, hits give low values
  normalized growth: 0.982
Strain TSCII, hits give low values
  normalized growth: 0.983
